Our source for the outcome and AC50 values is PubChem BioAssay (EPA / NIEHS).

Conditions in all cases: mRNA level, 48 h; actives raise or lower the signal
Read-out in assay [1]: Peroxisomal acyl-coenzyme A oxidase 1 (ACOX1) gene, ACOX1 (gene 51)
Nature of the assay: LTEA_HepaRG_ACOX1: Life Technologies and Expression Analysis (LTEA) Assay for Peroxisomal acyl-coenzyme A oxidase 1 (ACOX1) gene using HepaRG (AID 2283467). In outline:
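Human HepaRG hepatic cultures, 48 h treatment with test chemicals up to 100 uM. ACOX1 expression read by qRT-PCR relative to 0.5% DMSO vehicle.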

Read-out in assay [2]: Alkaline Phosphatase, Placental (ALPP) gene, ALPP (gene 250)
Nature of the assay: LTEA_HepaRG_ALPP: Life Technologies and Expression Analysis (LTEA) Assay for Alkaline Phosphatase, Placental (ALPP) gene using HepaRG (AID 2283468).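 On AC50: differentiated human HepaRG liver cells in serum-free induction medium; ALPP transcript by TaqMan qRT-PCR normalized to ACTB GAPDH and POLR2A.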 An outline of the steps: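 Expression of ALPP was quantified by qRT-PCR against three housekeeping genes in human HepaRG cultures treated for 48 h with an eight-point concentration series up to 100 uM. Activity in either direction was fitted relative to 0.5% DMSO.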

Read-out in assay [3]: Bcl-2 (BAD) gene, BAD (gene 572)
Nature of the assay: LTEA_HepaRG_BAD: Life Technologies and Expression Analysis (LTEA) Assay for Bcl-2 (BAD) gene using HepaRG (AID 2283469). An outline of the steps: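 Activity values reflect up- or down-regulation of BAD mRNA in human HepaRG hepatic cells treated 48 h in serum-free medium, with eight-point half-log dosing capped at 100 uM and 0.5% DMSO vehicle.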

Read-out in assay [4]: Bcl-2 (BAX) gene, BAX (gene 581)
Nature of the assay: LTEA_HepaRG_BAX: Life Technologies and Expression Analysis (LTEA) Assay for Bcl-2 (BAX) gene using HepaRG (AID 2283470). In outline:
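qRT-PCR read-out of BAX mRNA, normalized to three housekeeping genes, after 48 h chemical exposure of human HepaRG cells in serum-free induction medium; eight-point half-log series, top 100 uM, 0.5% DMSO vehicle; bidirectional fit versus DMSO.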

Read-out in assay [5]: adenosine kinase (ADK) gene, ADK (gene 132)
Nature of the assay: LTEA_HepaRG_ADK: Life Technologies and Expression Analysis (LTEA) Assay for adenosine kinase (ADK) gene using HepaRG (AID 2283471). An outline of the steps: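 Differentiated HepaRG cells dosed 48 h in serum-free induction medium, 0.5% DMSO vehicle, eight half-log concentrations from 100 uM, in duplicate. ADK mRNA by TaqMan qRT-PCR normalised to ACTB, GAPDH, POLR2A; bidirectional fit versus DMSO.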

Read-out in assay [6]: Alpha-fetoprotein (AFP) gene, AFP (gene 174)
Nature of the assay: LTEA_HepaRG_AFP: Life Technologies and Expression Analysis (LTEA) Assay for Alpha-fetoprotein (AFP) gene using HepaRG (AID 2283472).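 On AC50: AFP transcript by TaqMan qRT-PCR normalized to ACTB GAPDH and POLR2A.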 In outline:
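qRT-PCR (Fluidigm TaqMan) readout of AFP transcript, normalized to three housekeeping genes, fitted bidirectionally against 0.5% DMSO baseline. HepaRG cells received chemicals for 48 h in serum-free induction medium, top concentration 100 uM, half-log steps.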

Read-out in assay [7]: BCL2L11 (gene 10018)
Nature of the assay: LTEA_HepaRG_BCL2L11: Life Technologies and Expression Analysis (LTEA) Assay for Bcl-2 (BCL2L11) gene using HepaRG (AID 2283473). An outline of the steps:
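Cells were plated, cultured 48 h, switched to serum-free induction medium, then dosed in duplicate for 48 h at eight half-log concentrations up to 100 uM. Lysates underwent RNA isolation and TaqMan qRT-PCR; gain or loss versus DMSO was fitted.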

Read-out in assay [8]: Apolipoprotein A-V (APOA5) gene, APOA5 (gene 116519)
Nature of the assay: LTEA_HepaRG_APOA5: Life Technologies and Expression Analysis (LTEA) Assay for Apolipoprotein A-V (APOA5) gene using HepaRG (AID 2283474). In outline: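 Human liver HepaRG cells are treated 48 h with test chemicals (100 uM top, half-log dilutions, 0.5% DMSO). APOA5 mRNA induction or loss is measured by qRT-PCR relative to vehicle.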

Read-out in assay [9]: Apoptosis regulator Bcl-2 (Homo sapiens) (UniProt P10415)
Nature of the assay: LTEA_HepaRG_BCL2: Life Technologies and Expression Analysis (LTEA) Assay for Bcl-2 gene using HepaRG (AID 2283475). An outline of the steps: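 qRT-PCR read-out (Fluidigm TaqMan) of BCL2 transcript, normalised to three housekeeping genes, after 48 h chemical exposure of HepaRG cells; 8-point half-log series, top 100 uM, 0.5% DMSO vehicle. Gain or loss of signal fitted relative to DMSO baseline.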

Read-out in assay [10]: Bcl-2 (BID) gene, BID (gene 637)
Nature of the assay: LTEA_HepaRG_BID: Life Technologies and Expression Analysis (LTEA) Assay for Bcl-2 (BID) gene using HepaRG (AID 2283476). In outline:
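HepaRG, 48 h exposure, 8-pt half-log series, top 100 uM, 0.5% DMSO vehicle, duplicates. Readout: BID mRNA by TaqMan qRT-PCR; housekeeping-normalized; bidirectional curve fit vs DMSO baseline.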

Read-out in assay [11]: Caspase-3 (Homo sapiens) (UniProt P42574)
Nature of the assay: LTEA_HepaRG_CASP3: Life Technologies and Expression Analysis (LTEA) Assay for cysteine-aspartic acid protease (CASP3) using HepaRG (AID 2283477). An outline of the steps:
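In HepaRG liver cells dosed for 48 h at up to 100 uM (eight-point, duplicate), CASP3 expression changes are scored by qRT-PCR. Activity is fitted in both directions with 0.5% DMSO as baseline.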

Read-out in assay [12]: Cytochrome P450 (CYP24A1), CYP24A1 (gene 1591)
Nature of the assay: LTEA_HepaRG_CYP24A1: Life Technologies and Expression Analysis (LTEA) Assay for Cytochrome P450 (CYP24A1) using HepaRG (AID 2283478). An outline of the steps:
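Human liver HepaRG cultures receive each chemical for 48 h across an eight-point half-log series topping at 100 uM in 0.5% DMSO. Induction or suppression of CYP24A1 mRNA is scored relative to vehicle after housekeeping-gene normalization.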

Read-out in assay [13]: Cytochrome P450 (CYP1A2), CYP1A2 (gene 1544)
Nature of the assay: LTEA_HepaRG_CYP1A2: Life Technologies and Expression Analysis (LTEA) Assay for Cytochrome P450 (CYP1A2) using HepaRG (AID 2283479).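 On AC50: TaqMan qRT-PCR transcript level normalized to ACTB GAPDH and POLR2A.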 An outline of the steps: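 Assesses CYP1A2 mRNA in human HepaRG liver cells after 48 h chemical exposure at up to 100 uM. Values come from qRT-PCR with bidirectional curve fitting relative to DMSO.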

Read-out in assay [14]: cysteine-aspartic acid protease (CASP8), CASP8 (gene 841)
Nature of the assay: LTEA_HepaRG_CASP8: Life Technologies and Expression Analysis (LTEA) Assay for cysteine-aspartic acid protease (CASP8) using HepaRG (AID 2283480). In outline: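 Concentration-response in duplicate up to 100 uM (half-log steps, 0.5% DMSO) on differentiated HepaRG cultures for 48 h. Expression change of CASP8 mRNA is determined by TaqMan qRT-PCR with housekeeping-gene normalization.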

Read-out in assay [15]: Cytochrome P450 (CYP2B6), CYP2B6 (gene 1555)
Nature of the assay: LTEA_HepaRG_CYP2B6: Life Technologies and Expression Analysis (LTEA) Assay for Cytochrome P450 (CYP2B6) using HepaRG (AID 2283481). An outline of the steps: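 Using 48 h treatment of HepaRG cells in serum-free induction medium, concentrations spanned half-log steps from 100 uM in 0.5% DMSO vehicle. CYP2B6 mRNA induction or loss is scored by qRT-PCR against DMSO.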

Read-out in assay [16]: Cytochrome P450 2C19 (Homo sapiens) (UniProt P33261)
Nature of the assay: LTEA_HepaRG_CYP2C19: Life Technologies and Expression Analysis (LTEA) Assay for CYP2C19 using HepaRG (AID 2283482). In outline: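 Human HepaRG liver cells received test chemicals for 48 h (highest 100 uM, half-log dilutions in 0.5% DMSO). CYP2C19 mRNA induction or loss is read by multiplexed qRT-PCR and fitted in both directions versus vehicle.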

Read-out in assay [17]: CYP2C8 (gene 1558)
Nature of the assay: LTEA_HepaRG_CYP2C8: Life Technologies and Expression Analysis (LTEA) Assay for CYP2C8 using HepaRG (AID 2283483). An outline of the steps: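 This is a transcriptional endpoint in HepaRG cultures: 48 h exposure, highest concentration 100 uM. CYP2C8 mRNA is quantified by TaqMan qRT-PCR.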

Read-out in assay [18]: CYP2C9 (gene 1559)
Nature of the assay: LTEA_HepaRG_CYP2C9: Life Technologies and Expression Analysis (LTEA) Assay for CYP2C9 using HepaRG (AID 2283484). In outline:
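Eight-point concentration-response (highest 100 uM, half-log dilutions) in HepaRG cells for 48 h; CYP2C9 expression by qRT-PCR normalized to ACTB, GAPDH, POLR2A. Bidirectional fit, DMSO baseline.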

Read-out in assay [19]: CYP2E1 (gene 1571)
Nature of the assay: LTEA_HepaRG_CYP2E1: Life Technologies and Expression Analysis (LTEA) Assay for CYP2E1 using HepaRG (AID 2283485). In outline: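 CYP2E1 transcript was measured by TaqMan qRT-PCR in human HepaRG cultures after 48 h chemical exposure (top 100 uM, half-log steps, 0.5% DMSO vehicle). Housekeeping-gene normalization; gain or loss fitted relative to DMSO baseline.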

Read-out in assay [20]: CYP4A11 (gene 1579)
Nature of the assay: LTEA_HepaRG_CYP4A11: Life Technologies and Expression Analysis (LTEA) Assay for CYP4A11 using HepaRG (AID 2283486). An outline of the steps:
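Readout is CYP4A11 mRNA induction or suppression (qRT-PCR, ACTB/GAPDH/POLR2A normalization) in human HepaRG cells after 48 h chemical treatment, concentrations to 100 uM in 0.5% DMSO, fitted bidirectionally against vehicle.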

Activity calls are given as the source filed them. How the source made its calls: active means hit-call score of the fitted dose curve at least 0.9, where 1 is the maximum; inactive means score below 0.9.

In general, AC50 refers to the concentration giving half of the maximal activity seen.

Chain of Caspase-3 (Homo sapiens) (P42574 whole entry, looked up): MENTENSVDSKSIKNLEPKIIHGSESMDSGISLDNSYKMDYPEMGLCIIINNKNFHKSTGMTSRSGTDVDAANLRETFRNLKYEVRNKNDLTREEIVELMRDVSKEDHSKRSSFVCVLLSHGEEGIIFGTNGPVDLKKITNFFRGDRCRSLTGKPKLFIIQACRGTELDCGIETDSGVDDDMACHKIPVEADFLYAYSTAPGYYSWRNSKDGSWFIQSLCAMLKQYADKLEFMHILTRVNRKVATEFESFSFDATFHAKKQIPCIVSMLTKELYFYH
Chain of Apoptosis regulator Bcl-2 (Homo sapiens) (P10415 whole entry, looked up): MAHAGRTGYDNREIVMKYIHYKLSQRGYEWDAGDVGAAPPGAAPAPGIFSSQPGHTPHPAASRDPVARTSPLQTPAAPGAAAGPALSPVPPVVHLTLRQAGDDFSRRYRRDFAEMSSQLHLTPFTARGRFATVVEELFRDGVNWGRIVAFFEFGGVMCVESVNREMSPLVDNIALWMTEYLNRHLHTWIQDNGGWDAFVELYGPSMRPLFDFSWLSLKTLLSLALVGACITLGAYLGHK
Chain of Cytochrome P450 2C19 (Homo sapiens) (P33261 whole entry, looked up): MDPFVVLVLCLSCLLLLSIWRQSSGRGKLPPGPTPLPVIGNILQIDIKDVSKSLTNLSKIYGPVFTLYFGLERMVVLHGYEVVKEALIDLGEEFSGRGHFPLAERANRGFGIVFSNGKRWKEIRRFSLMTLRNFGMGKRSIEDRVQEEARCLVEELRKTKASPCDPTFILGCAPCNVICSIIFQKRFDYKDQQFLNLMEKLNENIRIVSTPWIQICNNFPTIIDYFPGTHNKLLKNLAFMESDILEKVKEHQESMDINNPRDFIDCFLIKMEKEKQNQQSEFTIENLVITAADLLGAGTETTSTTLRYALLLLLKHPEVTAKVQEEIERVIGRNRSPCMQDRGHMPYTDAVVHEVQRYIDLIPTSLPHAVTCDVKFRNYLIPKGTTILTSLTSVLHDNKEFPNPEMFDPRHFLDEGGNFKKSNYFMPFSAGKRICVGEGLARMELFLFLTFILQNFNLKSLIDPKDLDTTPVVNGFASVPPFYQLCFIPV

On to `C/C=C/c1ccc(OC)cc1`, for which the outcome in assay [1], in assay [2], in [3], in assay [4], in assay [5] and in assay [6] was inactive. Also, the compound was classed as inactive in assay [7], in [8], in assay [9], in [10], in assay [11] and in assay [12]. Moreover, the compound was classed as inactive in assay [13], in assay [14], in assay [15], in assay [16], in assay [17] and in assay [18]. The call in [19] and in [20] was inactive.
With `Cc1ccc(-c2cc(C(F)(F)F)nn2-c2ccc(S(N)(=O)=O)cc2)cc1`, the AC50 in [1] is 92.9 µM (active); in assay [5], 93.8 µM (active); in assay [7], 82.5 µM (active); in [13] it was 15.8 µM (active); in assay [15], 90.2 µM (active); in assay [16], 23.6 µM (active). Further, the AC50 was 38.2 µM (active) in assay [19] and 6 µM (active) in assay [20]. Moreover, the outcome in assay [2], in assay [3], in [4], in assay [6], in assay [8] and in [9] was inactive. Moreover, the result in assay [10], in assay [11], in [12], in [14], in assay [17] and in assay [18] was inactive.
`CCc1nc(N)nc(N)c1-c1ccc(Cl)cc1`: the AC50 in assay [1] is 18.6 µM (active); in assay [2] it was 44.2 µM (active); in assay [6] it was 32.8 µM (active); in [9] it was 50 µM (active); in [13], 23.8 µM (active); in assay [15], 82.3 µM (active). Further, the AC50 was 79.6 µM (active) in [17], 44.5 µM (active) in assay [18], 26 µM (active) in assay [19] and 64.2 µM (active) in [20]. The call in assay [3], in [4], in assay [5], in [7], in [8] and in assay [10] was inactive. For the same compound, the compound was called inactive in assay [11], in [12] and in [14].
